High-throughput results (PubChem)
S1P2 ag: S1P2 (human) receptor agonism. 97,000 tested, 0.46% active. AID 729. S1P2-expressing cell line, agonist reporter read-out. activation, % at 4.5 µM. O95136; in the data active means activation above about 16%;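 further: 0% = vehicle low control and 100% = maximal reference agonist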
GALR2 antag: GALR2 (human) receptor antagonism; GALR2-expressing cells, antagonist mode; inhibition, % at 4 µM; 140,000 tested, 0.39% active;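 further: cells stimulated with galanin 1-16 at roughly its EC80; 0% = agonist challenge control and 100% = basal control without agonist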
Target sequence (O43603 whole entry, looked up): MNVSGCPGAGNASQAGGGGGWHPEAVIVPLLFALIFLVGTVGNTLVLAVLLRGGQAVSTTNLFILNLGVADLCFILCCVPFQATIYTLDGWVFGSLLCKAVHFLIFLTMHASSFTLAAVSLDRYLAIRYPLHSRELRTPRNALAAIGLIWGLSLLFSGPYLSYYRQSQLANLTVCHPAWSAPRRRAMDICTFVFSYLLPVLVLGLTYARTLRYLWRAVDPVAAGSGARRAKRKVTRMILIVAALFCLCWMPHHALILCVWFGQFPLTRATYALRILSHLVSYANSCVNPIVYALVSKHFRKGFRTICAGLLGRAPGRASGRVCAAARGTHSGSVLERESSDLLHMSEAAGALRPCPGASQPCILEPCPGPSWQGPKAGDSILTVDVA
PLAP act: activates human placental alkaline phosphatase; P05187; purified PLAP enzyme, luminescent substrate read-out; active compounds read high; activation fold at 20 µM; 96,000 tested, 1.2% active; AID 696; in the data active means activation fold above about 2
S1P2 antag: antagonists of human S1P2 receptor; cell-based S1P2 antagonist assay, inhibition at 5 uM; inhibition, % at 5 µM; 97,000 tested, 0.21% active; AID 736; in the data active means inhibition above about 45%;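 further: CRE beta-lactamase reporter cells expressing human S1P2 stimulated with S1P; 0% = agonist at EC80 alone and 100% = agonist plus reference antagonist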
GALR2 ag: GALR2 (human) receptor agonism; O43603; GALR2-expressing cells, agonist activation read-out; activation, % (test concentration not listed); 140,000 tested, 0.48% active; in the data active means activation above about 5%, passing the limit was not always enough;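 further: 0% = vehicle buffer wells and 100% = reference agonist at full effect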
GALR2 ant conf: confirmation of human galanin receptor 2 (GALR2) antagonists | shares compounds with GALR2 antag | GALR2-expressing cells, antagonist mode, inhibition | inhibition, % at 4 µM | 480 tested, 60% active;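 further: cells stimulated with galanin at about its EC80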
BLA inh counter: beta-lactamase inhibition, GALR2 counterscreen; shares compounds with GALR2 antag; CHO NFAT-BLA reporter, beta-lactamase FRET, thapsigargin-stimulated; inhibition, % at 4.2 µM; 480 tested, 36% active; AID 867;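 active means inhibition above the mean inhibition across tested compounds plus 3 SD, cut at about 27% in these data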;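 further: 0% = 500 nM thapsigargin stimulated wells and 100% = unstimulated BSA only wells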
An asterisk follows results filed as active; . = no result shown. Shown are actives, neighbours in structure and some others; about 2% of the full set was active somewhere. Unless noted, no stated cut-off is given here; in the data, active means inhibition above about 27%; inactive means the rest.

SMILES	S1P2 ag	GALR2 antag	PLAP act	S1P2 antag	GALR2 ag	GALR2 ant conf	BLA inh counter
Cc1ccc(S(=O)(=O)NC(C(=O)Oc2ccc3c(C(F)(F)F)cc(=O)oc3c2)c2ccccc2)cc1 (configuration not stated)	.	35*	.	.	0	25	31*
CC(=O)Nc1ccccc1OCC(=O)c1cc(C)n(Cc2cccs2)c1C	.	39*	1.4	.	-1	51*	24
COc1ccccc1NC(=O)Cc1nn(C)c(=O)c2ccccc12	-4	35*	0.9	29	-2	40*	14
O=C(CNC(=O)c1cccs1)c1ccc(F)cc1	-2	-6	.	-19	0	.	.
CCCCCCCCNc1ncnc2ccccc12	-3	39*	10	78*	-1	54*	18
Cc1cc(N2CCN(c3cccc(C(F)(F)F)c3)CC2)n2ncnc2n1	.	1	1	.	-1	.	.
O=C(NNC(=O)C(c1ccccc1)c1ccccc1)c1ccccn1	.	13	.	.	-1	.	.
CCc1ccc2c(c1)C1(NN=C(c3cccc4ccccc34)S1)C(=O)N2 (configuration not stated)	-7	29*	.	27	1	13	10
COc1ccc(S(=O)(=O)Nc2ccccc2-c2nnn(CC(=O)Nc3ccccc3OC)n2)cc1	.	28*	.	.	-1	23	11
CCOC(=O)N1CCN(C(=O)Cc2ccc(-n3c(=O)[nH]c4ccccc4c3=O)cc2)CC1	-4	10	1.1	1	-1	.	.
Cc1ccc(-c2ccc(/C=N/N3C(=O)C4C5C=CC(CC5)C4C3=O)o2)c([N+](=O)[O-])c1 (configuration not stated)	-1	-5	1.3	0	-3	.	.
CC(NC(=O)COC(=O)c1cc(NS(=O)(=O)c2ccc(Cl)c([N+](=O)[O-])c2)ccc1O)C1CC2CCC1C2 (configuration not stated)	.	22	.	.	1	.	.
Cc1c(C(=O)OCC(=O)c2c(N)n(CC(C)C)c(=O)n(C)c2=O)oc2ccccc12	-5	11	.	-7	-3	.	.
Cc1ccc(Sc2ccc(N)cc2C#N)cc1	-2	7	.	-3	-1	.	.
CC(C)(C)/C(O)=C(/C#N)c1nc2ccccc2[nH]1	-2	-4	1.4	-18	0	.	.
O=C(Nc1ccc2oc(-c3cccc4ccccc34)nc2c1)c1ncn[nH]1	-3	11	.	-2	-3	.	.
C#CC(=O)N(c1ccc(OC)c(OC)c1)C(C(=O)NC1CCCC1)c1cccs1 (configuration not stated)	-12	41*	1.3	35	-2	54*	51*
CC1=NN(C(=O)c2ccc(Cn3cc(Br)c([N+](=O)[O-])n3)o2)C(O)(C(F)(F)F)C1 (configuration not stated)	.	0	.	.	-2	.	.
O=C(Nc1nnc(-c2ccccc2)o1)c1cc(Cl)sc1Cl	.	3	.	.	0	.	.
CCOC(=O)N1CCC(N2C(=O)c3ccc(C(=O)Nc4ccc(F)cc4F)cc3C2=O)CC1	.	28*	1.1	.	-1	-2	0
Cc1ccccc1CS(=O)(=O)c1nnc([C@H](Cc2ccccc2)NC(=O)OC(C)(C)C)o1	-5	28*	1.6	24	3	33*	56*
Cc1cccc(C(=O)Nc2ccc(C(=O)/C=C/c3cccnc3)cc2)c1	.	31*	.	.	0	32*	7
CCC(=O)N(CCCN(C)C)c1nc(-c2cc(OC)ccc2OC)cs1	-4	6	1.3	3	-1	.	.
Cc1[nH]n(-c2ccccc2)c(=O)c1/C=N/NC(=O)c1cccc([N+](=O)[O-])c1	-4	9	1.1	-15	-3	.	.
CCN(CC)S(=O)(=O)c1ccc(NC(=O)c2ccc(N(C)S(C)(=O)=O)cc2)cc1	-7	-2	.	-11	-2	.	.
SMILES	S1P2 ag	GALR2 antag	PLAP act	S1P2 antag	GALR2 ag	GALR2 ant conf	BLA inh counter
O=C(OCn1ncc(Br)c(Br)c1=O)c1ccccc1Cl	-5	79*	1	51*	-3	95*	97*
O=C(OCc1cnc(Cl)s1)c1ccccc1Cl	-2	0	0.7	15	-2	.	.
Cc1ccc2nsnc2c1NC(=O)c1ccc2c(c1)OCCO2	-3	38*	1	-9	-4	5	4
COC(=O)c1ccc2nc(Nc3nc4ccc(F)cc4s3)sc2c1	.	1	.	.	-1	.	.
COc1cccc(CN2C(=O)c3cccc(N)c3C2=O)c1	.	31*	.	.	2	8	12
CCN(CC)CC(=O)N1c2ccccc2Sc2ccc(Cl)cc21	-6	29*	.	8	-1	16	7
Cn1c(SCC(=O)Nc2ccc3cn[nH]c3c2)nnc1-c1cccs1	-6	30*	0.9	10	-2	18	14
COc1cc2c(C(=O)NCc3ccc4c(c3)OCO4)cn(CC(C)C)c(=O)c2cc1OC	2	4	0.9	3	-2	.	.
COc1ccc(N(C(=O)C(C)C)S(=O)(=O)c2ccc3c(c2)n(C)c(=O)n3C)cc1	-8	4	1.4	-2	-1	.	.
COc1cc(N2CCCC2)c(OC)cc1/C=C(/C#N)c1ccc(Br)cc1	0	63*	0.6	23	-3	11	17
Cc1nc2sccn2c1-c1csc(NCc2ccccc2)n1	-7	27*	1.1	41	-2	24	-1
c1cnc2c(c1)ccc1cccnc12	.	36*	.	.	-2	48*	-2
CCOc1ccc2c(c1)C(C)=CC(C)(C)N2C(=O)Nc1ccccc1	1	29*	0.9	5	-1	8	5
COc1cccc(-n2nnnc2S(C)(=O)=O)c1	-7	33*	0.9	17	-3	55*	58*
CCOc1ccccc1N1CC(O)=C(c2nc3ccccc3s2)C1=N	-2	13	1	-16	-1	.	.
CCOc1ccc(C(=O)C(CCC(CN(C)C)C(=O)c2ccc(OCC)cc2)CN(C)C)cc1 (configuration not stated)	.	39*	.	.	3	28*	30*
Cn1nc(C(C)(C)C)cc1C(=O)NCc1ccc(N2CCCC2=O)cc1	.	45*	1.1	.	-2	39*	9
N#Cc1cc(Oc2cccc3cccnc23)c(-n2nnc3ccccc32)cc1C#N	-6	39*	1	-2	-6	18	13
CCC(C)n1c(C)nc2c(c1=O)c1nc3ccccc3nc1n2-c1ccc2c(c1)OCCO2 (configuration not stated)	.	.	1	.	.	.	.
C=CCn1c(Cc2cccs2)nnc1SCC(=O)c1cccc(Br)c1	-8	3	1.4	11	-1	.	.
CCn1c2ccccc2c2cc(NC(=O)c3cc(OC)c(OC)c(OC)c3)ccc21	5	29*	1.4	-13	1	43*	67*
COc1ccccc1N(C(=O)c1ccncc1)c1nc(-c2ccc([N+](=O)[O-])cc2)cs1	.	3	.	.	0	.	.
COc1cc2nc(C)sc2cc1SC	.	27*	1.1	.	-1	8	4
Cc1c(C(=O)Nc2cccc(Cl)c2)c2ccccn2c1CCc1ccncc1	.	33*	.	.	-2	15	15
N#C/C(=C\c1cn(-c2ccccc2)nc1-c1cc2ccccc2o1)c1nc2ccccc2[nH]1	.	20	.	.	2	.	.
CCC1(C(=O)OC)NC(c2ccco2)C2C(=O)N(c3ccc(C)cc3)C(=O)C21 (configuration not stated)	-5	30*	1.6	0	-3	7	2
